Shown are actives, neighbours in structure and some others; about 9.3% of the full set was active somewhere.
Rab9 promoter act – Rab9 promoter activation. actives 2.8% (n = 320,000). Huh7 Rab9 promoter-luciferase reporter, luminescence, 24 h. Potency, µM (doses to about 9.22 µM), usual class: activators; further: nearly all actives have a fitted effect of over 60% in size
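Luciferase signal after 10 min detection reagent at ambient indicates Rab9 promoter upregulation; stably transfected Huh7 cells were treated 24 h with compound in DMSO at 37 °C, 5% CO2.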
NPC1 prom act – NPC1 promoter activation; Huh7 NPC1 promoter luciferase reporter, 24 h; Potency, µM (top dose mostly 9.22 µM), most hits filed as activators; actives 2.4% (n = 320,000); further: nearly all actives have a fitted effect of over 60% in size
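In 1536-well qHTS, Huh7 cells harboring an NPC1 promoter–luciferase construct received compound for 24 h; activation was quantified by luminescence following luciferase reagent addition.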
ELG1 DNA repair – ELG1-dependent DNA repair inhibition; HEK293T ELG1-luciferase reporter, luminescence, 16 h; DNA damage induced by 5-fluorouridine; Potency, µM (highest dose often 46.1 µM), actives largely listed as inhibitors; actives 2.3% (n = 330,000); further: nearly all actives have a fitted effect of over 55% in size
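Overnight (16 hr) co-exposure of 2,000 cells/well to 5-fluorouridine and compound at 37 °C preceded detection. Luciferase was quantified via ONE-Glo luminescence; loss of signal denotes inhibition.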
SMN2 splice enh – SMN2 splice variant enhancement | HEK293 SMN2-luciferase splicing reporter, luminescence, 30-36 h | actives 2.8% (n = 210,000) | AID 1458 | Potency, µM (highest dose often 46.1 µM), actives largely listed as activators; further: nearly all actives have a fitted effect of over 55% in size
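qHTS luciferase splicing reporter: luminescence rises when SMN2 exon 7 is included in transfected HEK293 cells. Compound exposure lasted 30-36 h at 37C, with 4.5 mM final sodium butyrate as control, followed by a ONE-Glo read.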
FLuc modulator – counter-screen for miR-21 project: firefly luciferase inhibitors or activators | P08659 | purified FLuc, Km substrates, luminescence inhibition | Potency, µM (titrated, usually from 57.5 µM), most hits filed as inhibitors | actives 6.9% (n = 360,000); further: nearly all actives have a fitted effect of over 55% in size
Target sequence (P08659 whole entry, looked up): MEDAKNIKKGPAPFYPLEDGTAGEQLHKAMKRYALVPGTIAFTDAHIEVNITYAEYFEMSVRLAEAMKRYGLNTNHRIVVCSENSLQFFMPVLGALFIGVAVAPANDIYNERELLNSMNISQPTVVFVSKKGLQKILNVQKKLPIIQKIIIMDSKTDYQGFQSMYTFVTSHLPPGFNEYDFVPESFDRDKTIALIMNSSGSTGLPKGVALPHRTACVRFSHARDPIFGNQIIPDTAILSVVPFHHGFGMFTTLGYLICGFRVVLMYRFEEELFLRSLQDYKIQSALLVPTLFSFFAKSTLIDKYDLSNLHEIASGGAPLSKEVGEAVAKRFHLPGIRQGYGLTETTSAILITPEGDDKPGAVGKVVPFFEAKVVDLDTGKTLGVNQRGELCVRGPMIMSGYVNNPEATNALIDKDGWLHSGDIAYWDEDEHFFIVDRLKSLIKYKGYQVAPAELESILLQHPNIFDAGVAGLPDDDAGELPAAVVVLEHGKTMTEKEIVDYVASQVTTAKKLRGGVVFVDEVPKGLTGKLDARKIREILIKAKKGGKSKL
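Purified P. pyralis luciferase (10nM final) with 10uM D-luciferin and 10uM ATP (Km levels) in 50mM Tris acetate pH 7.5, 10mM Mg acetate, 0.01% Tween-20, 0.05% BSA; qHTS 6-point titration, ~60 µM downward; luminescence read.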
ELG1 genotoxic – genotoxicity induction in ELG1-luciferase HEK293T cells. actives 1.3% (n = 330,000). HEK293T ELG1-luciferase reporter, luminescence, 16 h. Potency, µM (titrated, usually from 46 µM), most hits filed as activators; further: nearly all actives have a fitted effect of over 60% in size
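Genotoxicity was scored as increased ELG1-luciferase reporter signal, measured by ONE-Glo luminescence (30 min, room temperature). Compound or vehicle exposure of the HEK293T reporter cells lasted 16 hr at 37°C.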
Numbers stand for hits; n = inactive; u = inconclusive; x = no result shown; [ ] = remark or other dose. The call rests on the fitted dose curve; in most records, active means well fitted curve in the direction sought with a large enough effect; inconclusive means small, poorly fitted or top-dose-only effect, or another doubt; inactive means no such curve, though single readings can be large; an effect the other way counts as inactive or inconclusive.

SMILES	Rab9 promoter act	NPC1 prom act	ELG1 DNA repair	SMN2 splice enh	FLuc modulator	ELG1 genotoxic
O=C(Nc1ccccc1)Nc1ncc([N+](=O)[O-])s1	u	u	u	4µM	1.5µM	u
CC(=O)c1ccccc1NC(=O)c1ccc2c(c1)NC(=O)C(C)S2 (centres undefined)	u	u	u	x	15µM	u
O=C(NCCOc1ccccc1F)c1cc(F)c(F)cc1Cl	1.4µM	0.71µM	u	2µM	3µM	u
CC(C)(C)[C@H](N)C(=O)N[C@H]1CCC2C3CC=C4C[C@@H](O)CC[C@]4(C)C3CC[C@@]21C (some centres undefined)	x	x	u	x	x	n
O=C(Nc1ccc2c(c1)OCO2)c1cc(-c2ccc(Br)cc2)on1	x	x	x	n	n	x
O=C(Nc1ccccc1)Nc1nnc(-c2ccccc2)s1	u	u	u	x	n	n
CCOc1ccc(-c2cn(-c3ccc(OC)cc3)c(SC)n2)cc1	4µM	u	u	11µM	5.4µM	u
c1ccc(-n2nc3c(ccc4cnnc43)[nH]2)cc1	1.8µM	2.5µM	u	u	7.6µM	u
NC(=O)CCS(=O)(=O)CCN1CCN(S(=O)(=O)c2ccc3c(c2)CCC3)CC1	n	n	n	x	n	n
CCOc1ccc(-c2cc(N3C(=O)Nc4ccccc4N3O)n[nH]2)cc1	n	n	n	n	6.75µM	n
O=C(COC(=O)c1ccc(Br)cc1)NCCc1ccccc1	n	n	n	n	n	n
c1ccc(C2=Nn3c(nnc3-c3cc(-c4ccccc4)n[nH]3)SC2)cc1	n	n	u	u	x	u
COc1cc(S(=O)(=O)N2CCN(c3ccccc3)CC2)ccc1F	n	n	n	n	n	n
Cc1c(N=Nc2c(-c3ccc([N+](=O)[O-])cc3)[nH]n(C(N)=S)c2=O)cccc1[N+](=O)[O-]	n	n	2.1µM	n	u	n
O=C(N/N=C/c1ccc(Br)s1)c1cccs1	u	u	u	x	15µM	n
COc1ccc(CNC(=O)c2ccc(Cn3nc(C)c([N+](=O)[O-])c3C)o2)cc1	n	n	u	x	n	u
Cc1[nH]c2ccc(C(=O)N3CCCCC3)cc2c1C	3.2µM	3.2µM	u	13µM	19µM	u
CC(OC(=O)c1ccc([N+](=O)[O-])o1)C(=O)Nc1nc(-c2ccc(F)c(F)c2)cs1 (centres undefined)	u	u	u	x	24µM	n
COCCCNC(=O)c1ccc2c3c(onc13)-c1ccccc1C2=O	0.71µM	3.2µM	u	x	6µM	n
CC(=O)Nc1ccc(NC(=O)CSc2ccc(-c3ccc4c(c3)OCO4)nn2)cc1	n	n	u	u	n	u
COC(=O)c1ccc(/C=C/C(=O)c2ccc(OC)cc2)cc1	n	u	u	n	11µM	n
CSc1ccccc1C(=O)Nc1cc(C)cc(C)c1	n	n	n	n	u	n
COc1ccc2nc(C)c3cc(C)oc3c2c1	n	n	n	n	n	n
O=C(Nc1ccc(S(=O)(=O)N2CCOCC2)cc1)c1cc(-c2ccccc2O)n[nH]1	n	n	n	x	n	n
Cc1ccc(C(=O)Nc2cccc(-c3ccc(N4CCOCC4)nn3)c2)cc1C	2.8µM	u	u	x	2.1µM	u
SMILES	Rab9 promoter act	NPC1 prom act	ELG1 DNA repair	SMN2 splice enh	FLuc modulator	ELG1 genotoxic
CCc1ccc(C(=O)N/N=C(\C)c2ccncc2)s1	3.2µM	3.5µM	u	x	17µM	u
CC1CN(C(=O)c2cc(-c3ccncc3)nc3ccccc23)CC(C)O1 (centres undefined)	n	n	n	x	n	n
COc1ccc(N(C)C(=O)c2cc3c(s2)-c2c(C)cccc2OC3)c(OC)c1	n	n	23µM	n	n	n
C=CCn1c(C)cc(C(=O)CN2C(=O)c3ccccc3S2(=O)=O)c1C	n	n	u	x	1.5µM	n
O=C(Nc1ccc(Br)cc1)c1cc(-c2cccs2)nc2ccccc12	x	x	x	n	n	x
COc1cccc(-c2cc(C(=O)NCc3ccco3)no2)c1	1.8µM	3.2µM	u	11µM	11µM	10µM
COc1ccccc1NC(=O)C1CCCN1C(=O)NC1CCCCC1 (centres undefined)	n	n	n	x	n	n

Source: PubChem BioAssay (National Center for Advancing Translational Sciences (NCATS))
